# Assay results from the supplement of paper PMC10037445.
# In all, about 2,900 compounds were measured (“NF-kB SEAP reporter activity, fold change vs agonist alone”: median about 0.99, highest 2% from about 2.6 on). For the sample, the highest values were picked, then their nearest neighbours and some compounds at random.
# Key:
# RAW-Dual [1] = assay: NF-kB SEAP reporter activity, fold change vs agonist alone; higher = enhanced NF-kB activity
# Outline: (§1)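 RAW-Dual macrophages were seeded in DMEM at 50,000 cells/well in 384-well plates, given 50 nL of library stock by pin tool, and given a PRR agonist 1 h later. Plates were held at 37 °C, 5% CO2 for 20 hours, after which supernatant was read for IRF by QuantiLuc luminescence and for NF-κB by QuantiBlue absorbance at 620 nm. Reporter activity is expressed as fold change over wells that received agonist alone. A well was called cytotoxic when IncuCyte confluency fell below 70% of agonist controls in both mask sets.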
# RAW-Dual [2] = assay: NF-kB SEAP reporter activity, fold change vs agonist alone; cytotoxicity flag (confluency mask): not cytotoxic; higher = enhanced NF-kB activity
# Outline: as §1
# RAW-Dual [3] = assay: NF-kB SEAP reporter activity, fold change vs agonist alone; cytotoxicity flag (confluency mask): cytotoxic (confluency <70% of control); higher = enhanced NF-kB activity
# Outline: as §1
# [4] = library stock concentration (final ~1000-fold dilution): 10 mM, cytotoxicity flag (confluency mask): not cytotoxic, agonist: Imiquimod (TLR7) […]
# [5] = library stock concentration (final ~1000-fold dilution): 10 mM, cytotoxicity flag (confluency mask): not cytotoxic, agonist: MPLA (TLR4) […]
# [6] = agonist: ODN 1826 (TLR9) 0.5 ug/mL
# [7] = agonist: Pam2CSK4 (TLR2/6) 0.1 ug/mL
# [8] = agonist: Pam3CSK4 (TLR2/1) 0.1 ug/mL
# [9] = library stock concentration (final ~1000-fold dilution): 10 mM, cytotoxicity flag (confluency mask): cytotoxic (confluency <70% of control), agonist: Imiquimod (TLR7) […]
# [10] = library stock concentration (final ~1000-fold dilution): 10 mM, cytotoxicity flag (confluency mask): cytotoxic (confluency <70% of control), agonist: MPLA (TLR4) […]
# [11] = library stock concentration (final ~1000-fold dilution): 10 mM water, cytotoxicity flag (confluency mask): not cytotoxic, agonist: Imiquimod (TLR7) […]
# [12] = library stock concentration (final ~1000-fold dilution): 10 mM water, cytotoxicity flag (confluency mask): not cytotoxic, agonist: MPLA (TLR4) […]
structure (smiles),measurement,setting,value
O=C(Oc1cc(S(=O)(=O)c2ccccc2)ccc1[N+](=O)[O-])c1ccc(Cl)cc1,NF-kB SEAP reporter activity,RAW-Dual [1]; [4],1.32
same,NF-kB SEAP reporter activity,RAW-Dual [1]; [5],2.59
O=C(Nc1ccccc1C(=O)O)c1cc(S(=O)(=O)c2ccccc2)ccc1Cl,NF-kB SEAP reporter activity,RAW-Dual [1]; [4],0.883
same,NF-kB SEAP reporter activity,RAW-Dual [1]; [5],1.01
O=C(Oc1coc(CSc2ncccn2)cc1=O)c1ccc([N+](=O)[O-])cc1 (library stock concentration (final ~1000-fold dilution): 10 mM),NF-kB SEAP reporter activity,RAW-Dual [2]; agonist: LPS (TLR4) 0.1 ug/mL,1.26
same,NF-kB SEAP reporter activity,RAW-Dual [2]; [6],0.944
same,NF-kB SEAP reporter activity,RAW-Dual [2]; [7],1.19
same,NF-kB SEAP reporter activity,RAW-Dual [2]; [8],0.981
COCCOc1cc(F)c2c(Nc3ccc(NC(=O)Cn4cc(C(C)C)nn4)cc3)ncnc2c1,NF-kB SEAP reporter activity,RAW-Dual [1]; [4],1.14
same,NF-kB SEAP reporter activity,RAW-Dual [1]; [5],1.01
COCCOc1cc(F)c2c(Nc3ccc(NC(=O)Cn4cc(C(C)C)nn4)cc3)ncnc2c1 (library stock concentration (final ~1000-fold dilution): 10 mM),NF-kB SEAP reporter activity,RAW-Dual [2]; agonist: LPS (TLR4) 0.1 ug/mL,1.36
same,NF-kB SEAP reporter activity,RAW-Dual [2]; [6],0.989
same,NF-kB SEAP reporter activity,RAW-Dual [2]; [7],1.16
same,NF-kB SEAP reporter activity,RAW-Dual [2]; [8],1.24
CC(C)c1cnn2c(NCc3ccccc3)cc(NCCCCCCN)nc12.Cl,NF-kB SEAP reporter activity,RAW-Dual [1]; [9],2.18
same,NF-kB SEAP reporter activity,RAW-Dual [1]; [10],0.882
CC(C)c1cnn2c(NCc3ccccc3)cc(NCCCCCCN)nc12.Cl (library stock concentration (final ~1000-fold dilution): 10 mM),NF-kB SEAP reporter activity,RAW-Dual [3]; agonist: LPS (TLR4) 0.1 ug/mL,0.271
same,NF-kB SEAP reporter activity,RAW-Dual [3]; [6],0.234
same,NF-kB SEAP reporter activity,RAW-Dual [3]; [7],1.08
same,NF-kB SEAP reporter activity,RAW-Dual [3]; [8],1.5
COc1ccccc1N1CCN(CCCNc2cc(=O)n(C)c(=O)n2C)CC1.Cl (library stock concentration (final ~1000-fold dilution): 10 mM),NF-kB SEAP reporter activity,RAW-Dual [2]; agonist: LPS (TLR4) 0.1 ug/mL,1.02
same,NF-kB SEAP reporter activity,RAW-Dual [2]; [6],0.978
same,NF-kB SEAP reporter activity,RAW-Dual [2]; [7],1.06
same,NF-kB SEAP reporter activity,RAW-Dual [2]; [8],1.17
COc1ccccc1N1CCN(CCCNc2cc(=O)n(C)c(=O)n2C)CC1.Cl,NF-kB SEAP reporter activity,RAW-Dual [1]; [4],1.18
same,NF-kB SEAP reporter activity,RAW-Dual [1]; [5],0.935
COc1cc2c(cc1NS(=O)(=O)c1ccc(Br)cc1C)n(C)c(=O)n2C (library stock concentration (final ~1000-fold dilution): 10 mM),NF-kB SEAP reporter activity,RAW-Dual [2]; agonist: LPS (TLR4) 0.1 ug/mL,1.73
same,NF-kB SEAP reporter activity,RAW-Dual [2]; [6],1.23
same,NF-kB SEAP reporter activity,RAW-Dual [2]; [7],0.828
same,NF-kB SEAP reporter activity,RAW-Dual [2]; [8],1.08
COc1cc2c(cc1NS(=O)(=O)c1ccc(Br)cc1C)n(C)c(=O)n2C,NF-kB SEAP reporter activity,RAW-Dual [1]; [4],0.973
same,NF-kB SEAP reporter activity,RAW-Dual [1]; [5],1.39
COc1ccccc1S(=O)(=O)Nc1ccc2c(c1)CN(C)C(=O)N2,NF-kB SEAP reporter activity,RAW-Dual [1]; [4],2.14
same,NF-kB SEAP reporter activity,RAW-Dual [1]; [5],2.51
COc1ccccc1S(=O)(=O)Nc1ccc2c(c1)CN(C)C(=O)N2 (library stock concentration (final ~1000-fold dilution): 10 mM),NF-kB SEAP reporter activity,RAW-Dual [2]; agonist: LPS (TLR4) 0.1 ug/mL,3.81
same,NF-kB SEAP reporter activity,RAW-Dual [2]; [6],2.25
same,NF-kB SEAP reporter activity,RAW-Dual [2]; [7],0.457
same,NF-kB SEAP reporter activity,RAW-Dual [2]; [8],1.4
CN1C(=N)NC(C)(c2cc(NC(=O)c3ccc(F)cn3)ccc2F)CS1(=O)=O (stereo not given),NF-kB SEAP reporter activity,RAW-Dual [1]; [4],0.847
same,NF-kB SEAP reporter activity,RAW-Dual [1]; [5],0.931
CN1C(=N)NC(C)(c2cc(NC(=O)c3ccc(F)cn3)ccc2F)CS1(=O)=O (stereo not given) (library stock concentration (final ~1000-fold dilution): 10 mM),NF-kB SEAP reporter activity,RAW-Dual [2]; agonist: LPS (TLR4) 0.1 ug/mL,0.906
same,NF-kB SEAP reporter activity,RAW-Dual [2]; [6],0.673
same,NF-kB SEAP reporter activity,RAW-Dual [2]; [7],0.747
same,NF-kB SEAP reporter activity,RAW-Dual [2]; [8],0.657
O=C(O)CN1C(=O)c2cccc3cccc(c23)C1=O,NF-kB SEAP reporter activity,RAW-Dual [1]; [4],0.931
same,NF-kB SEAP reporter activity,RAW-Dual [1]; [5],1.03
COc1ccc(-n2c(SCCCN3C(=O)c4cccc5cccc(c45)C3=O)nnc2-c2ccncc2)cc1,NF-kB SEAP reporter activity,RAW-Dual [1]; [4],1.08
same,NF-kB SEAP reporter activity,RAW-Dual [1]; [5],1.32
O=C(CCCCCN1C(=O)c2cccc3cccc(c23)C1=O)NO,NF-kB SEAP reporter activity,RAW-Dual [1]; [9],1.51
same,NF-kB SEAP reporter activity,RAW-Dual [1]; [10],2.33
O=C(CCCCCN1C(=O)c2cccc3cccc(c23)C1=O)NO (library stock concentration (final ~1000-fold dilution): 10 mM),NF-kB SEAP reporter activity,RAW-Dual [3]; agonist: LPS (TLR4) 0.1 ug/mL,3.67
same,NF-kB SEAP reporter activity,RAW-Dual [3]; [6],2.57
same,NF-kB SEAP reporter activity,RAW-Dual [3]; [7],1.28
same,NF-kB SEAP reporter activity,RAW-Dual [3]; [8],2.06
COc1ccc(-n2c(SCCCN3C(=O)c4cccc5cccc(c45)C3=O)nnc2-c2ccncc2)cc1 (library stock concentration (final ~1000-fold dilution): 10 mM),NF-kB SEAP reporter activity,RAW-Dual [2]; agonist: LPS (TLR4) 0.1 ug/mL,2.06
same,NF-kB SEAP reporter activity,RAW-Dual [2]; [6],1.17
same,NF-kB SEAP reporter activity,RAW-Dual [2]; [7],1.3
same,NF-kB SEAP reporter activity,RAW-Dual [2]; [8],2.18
O=C(O)CN1C(=O)c2cccc3cccc(c23)C1=O (library stock concentration (final ~1000-fold dilution): 10 mM),NF-kB SEAP reporter activity,RAW-Dual [2]; agonist: LPS (TLR4) 0.1 ug/mL,0.89
same,NF-kB SEAP reporter activity,RAW-Dual [2]; [6],0.942
same,NF-kB SEAP reporter activity,RAW-Dual [2]; [7],1.03
same,NF-kB SEAP reporter activity,RAW-Dual [2]; [8],1.06
CCCCCOc1ccc(-c2ccc(-c3ccc(C(=O)NC4CC(O)C(O)NC(=O)C5C(O)C(C)CN5C(=O)C(C(C)O)NC(=O)C(C(O)C(O)c5ccc(O)cc5)NC(=O)C5CC(O)CN5C(=O)C(C(C)O)NC4=O)cc3)cc2)cc1 (stereo not given) (library stock concentration (final ~1000-fold dilution): 10 mM),NF-kB SEAP reporter activity,RAW-Dual [3]; agonist: LPS (TLR4) 0.1 ug/mL,3.72
same,NF-kB SEAP reporter activity,RAW-Dual [3]; [6],0.545
same,NF-kB SEAP reporter activity,RAW-Dual [3]; [7],1.28
same,NF-kB SEAP reporter activity,RAW-Dual [3]; [8],1.42
CCCCCOc1ccc(-c2cc(-c3ccc(C(=O)NC4CC(O)C(O)NC(=O)C5C(O)C(C)CN5C(=O)C(C(O)CC(N)=O)NC(=O)C(C(O)C(O)c5ccc(O)c(OS(=O)(=O)O)c5)NC(=O)C5CC(O)CN5C(=O)C(C(C)O)NC4=O)cc3)no2)cc1 (stereo not given) (library stock concentration (final ~1000-fold dilution): 10 mM water),NF-kB SEAP reporter activity,RAW-Dual [2]; agonist: LPS (TLR4) 0.1 ug/mL,1.2
same,NF-kB SEAP reporter activity,RAW-Dual [2]; [6],1.05
same,NF-kB SEAP reporter activity,RAW-Dual [2]; [7],0.968
same,NF-kB SEAP reporter activity,RAW-Dual [2]; [8],1.09
CCC(C)CC(C)CCCCCCCCC(=O)NC1CC(O)C(NCCN)NC(=O)C2C(O)CCN2C(=O)C(C(O)CCN)NC(=O)C(C(O)C(O)c2ccc(O)cc2)NC(=O)C2CC(O)CN2C(=O)C(C(C)O)NC1=O (stereo not given) (library stock concentration (final ~1000-fold dilution): 10 mM water),NF-kB SEAP reporter activity,RAW-Dual [2]; agonist: LPS (TLR4) 0.1 ug/mL,1.29
same,NF-kB SEAP reporter activity,RAW-Dual [2]; [6],1.08
same,NF-kB SEAP reporter activity,RAW-Dual [2]; [7],1.09
same,NF-kB SEAP reporter activity,RAW-Dual [2]; [8],0.968
CCCCCOc1ccc(-c2ccc(-c3ccc(C(=O)NC4CC(O)C(O)NC(=O)C5C(O)C(C)CN5C(=O)C(C(C)O)NC(=O)C(C(O)C(O)c5ccc(O)cc5)NC(=O)C5CC(O)CN5C(=O)C(C(C)O)NC4=O)cc3)cc2)cc1 (stereo not given),NF-kB SEAP reporter activity,RAW-Dual [1]; [9],1.67
same,NF-kB SEAP reporter activity,RAW-Dual [1]; [10],2.43
CCCCCOc1ccc(-c2cc(-c3ccc(C(=O)NC4CC(O)C(O)NC(=O)C5C(O)C(C)CN5C(=O)C(C(O)CC(N)=O)NC(=O)C(C(O)C(O)c5ccc(O)c(OS(=O)(=O)O)c5)NC(=O)C5CC(O)CN5C(=O)C(C(C)O)NC4=O)cc3)no2)cc1 (stereo not given),NF-kB SEAP reporter activity,RAW-Dual [1]; [11],0.949
same,NF-kB SEAP reporter activity,RAW-Dual [1]; [12],1.14
CCC(C)CC(C)CCCCCCCCC(=O)NC1CC(O)C(NCCN)NC(=O)C2C(O)CCN2C(=O)C(C(O)CCN)NC(=O)C(C(O)C(O)c2ccc(O)cc2)NC(=O)C2CC(O)CN2C(=O)C(C(C)O)NC1=O (stereo not given),NF-kB SEAP reporter activity,RAW-Dual [1]; [11],0.901
same,NF-kB SEAP reporter activity,RAW-Dual [1]; [12],0.866
